Experiment in all cases: NCI-60 one-dose screen, 48 h (100 = growth as untreated, 0 = no growth, -100 = all killed)
One assay has as its system HCT-15 colon. The conditions noted are these: 10 µM unless noted.
Another assay concerns HT29 colon. As to conditions: 10 µM unless noted.
Another assay concerns SNB-75 CNS. As to conditions: 10 µM unless noted.
In a further assay the test system is SNB-19 CNS. The conditions noted are these: 10 µM unless noted.
The test system of another assay is U251 CNS. The conditions noted are these: 10 µM unless noted.
A further assay relates to PC-3 prostate. The conditions noted are these: 10 µM unless noted.
Another assay deals with SK-MEL-5 melanoma. As to conditions: 10 µM unless noted.
For a further assay, the system named is UACC-62 melanoma. As to conditions: 10 µM unless noted.
For a further assay, the system named is LOX IMVI melanoma. As to conditions: 10 µM unless noted.
A further assay concerns SK-MEL-28 melanoma. As to conditions: 10 µM unless noted.
The subject of the next assay is SK-MEL-2 melanoma. As to conditions: 10 µM unless noted.
Another assay deals with SN12C renal. As to conditions: 10 µM unless noted.
The next assay concerns UO-31 renal. As to conditions: 10 µM unless noted.
A further assay has as its system TK-10 renal. The conditions noted are these: 10 µM unless noted.
The test system of the next assay is ACHN renal. As to conditions: 10 µM unless noted.
A further assay relates to CAKI-1 renal. As to conditions: 10 µM unless noted.
In a further assay the test system is A498 renal. The conditions noted are these: 10 µM unless noted.
The subject of the next assay is MOLT-4 leukemia. The conditions noted are these: 10 µM unless noted.
In another assay the test system is CCRF-CEM leukemia. The conditions noted are these: 10 µM.
In the next assay the test system is EKVX NSCLC. The conditions noted are these: 10 µM.

SMILES strings stand for the structures. The panel holds about 83,000 compounds, 20% with a hit somewhere; the sample as a whole holds those more often.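 Results are percent growth after 48 hours of single-concentration exposure. 100 means growth as in untreated cells, lower positive values show inhibition; negative values down to -100 show cell death.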 Values without a mark were called inactive. Calls of active or inactive are those of the source. How the source made its calls: active means growth percent below 10; inactive means the rest.

The values that follow come from PubChem BioAssay (NCI).

On to `COc1ccc(Nc2c3ccccc3nc3ccccc23)cc1`, for which the growth with HCT-15 colon is 25.2%; in the assay with HT29 colon, 8.49% (active); in the assay with SNB-75 CNS, 16.2%; in the assay on SNB-19 CNS it was 53.2%; with U251 CNS, 16.1%; in the assay on PC-3 prostate it was 32.6%. The growth with SK-MEL-5 melanoma was 24.8%; with UACC-62 melanoma, 47.6%; in the assay on LOX IMVI melanoma, 21.3%; with SK-MEL-28 melanoma, 49.7%; in the assay with SK-MEL-2 melanoma, 54.5%; in the assay on SN12C renal, 30.1%. The growth in the assay on UO-31 renal was 7.72% (active); with TK-10 renal, 51.8%; in the assay on ACHN renal it was -11% (active); in the assay on CAKI-1 renal, 10.2%; with A498 renal, 42.1%; in the assay with MOLT-4 leukemia, -9.93% (active).
On to `CCCCCCCCC1OC1CCCCCCCC(=O)O` (configuration not stated), for which the growth is 96.6% with HCT-15 colon; 118% in the assay with HT29 colon; 92.9% with SNB-75 CNS; 101% in the assay on SNB-19 CNS; 91.3% in the assay with U251 CNS; 89.9% in the assay with PC-3 prostate. For the same compound, the growth in the assay with SK-MEL-5 melanoma is 98%; with UACC-62 melanoma, 88.5%; in the assay with LOX IMVI melanoma it was 109%; in the assay on SK-MEL-28 melanoma, 110%; with SK-MEL-2 melanoma, 103%; in the assay on SN12C renal, 94.5%. In addition, the growth with UO-31 renal is 96.7%; in the assay with TK-10 renal, 104%; in the assay on ACHN renal it was 103%; in the assay on CAKI-1 renal, 100%; in the assay with A498 renal it was 102%; in the assay with CCRF-CEM leukemia, 93%. Also, the growth in the assay with MOLT-4 leukemia is 104%.
`CCCCCCC(C)N(CC(C)(C)O)C(=O)c1ccc([N+](=O)[O-])cc1` (configuration not stated): the growth was 104% in the assay on HCT-15 colon; 91.6% with HT29 colon; 97.3% in the assay with SNB-75 CNS; 95.4% with SNB-19 CNS; 97.4% in the assay with U251 CNS; 87.2% with PC-3 prostate. In addition, the growth in the assay with SK-MEL-5 melanoma was 95%; with UACC-62 melanoma, 91.4%; in the assay on LOX IMVI melanoma, 104%; in the assay on SK-MEL-28 melanoma, 111%; with SK-MEL-2 melanoma it was 89.7%; in the assay with SN12C renal, 104%. The growth in the assay with UO-31 renal was 58.6%; in the assay with TK-10 renal, 92.6%; in the assay on ACHN renal, 107%; with CAKI-1 renal, 108%; in the assay with A498 renal it was 101%; in the assay with CCRF-CEM leukemia, 74.8%. Besides, the growth in the assay on MOLT-4 leukemia was 90.4%.
For the compound `CCCCCCCCCCCCCCCCNC(=O)Nc1ccc(C)c(NC(=O)NCCCCCCCCCCCCCCCC)c1`, the growth was 105% with HCT-15 colon; 104% with HT29 colon; 97% in the assay with SNB-75 CNS; 96.9% in the assay on SNB-19 CNS; 100% in the assay on U251 CNS; 84.5% in the assay with PC-3 prostate. The growth in the assay on SK-MEL-5 melanoma is 98.4%; with UACC-62 melanoma, 95.5%; with LOX IMVI melanoma it was 109%; with SK-MEL-28 melanoma it was 112%; in the assay on SK-MEL-2 melanoma, 117%; in the assay with SN12C renal it was 103%. Further, the growth is 74.3% with UO-31 renal; 112% with TK-10 renal; 98.7% in the assay on ACHN renal; 117% with CAKI-1 renal; 113% with A498 renal; 104% with MOLT-4 leukemia.
For `O=P(OCCCl)(OCCCl)C(O)c1ccccc1Cl` (configuration not stated), the growth was 99.5% in the assay with HCT-15 colon; 101% in the assay on HT29 colon; 96.7% in the assay on SNB-75 CNS; 107% in the assay with SNB-19 CNS; 113% in the assay with U251 CNS; 103% with PC-3 prostate. Besides, the growth with SK-MEL-5 melanoma is 112%; with UACC-62 melanoma it was 106%; in the assay with LOX IMVI melanoma, 104%; with SK-MEL-28 melanoma it was 113%; with SK-MEL-2 melanoma, 112%; in the assay on SN12C renal it was 111%. The growth with UO-31 renal is 80.2%; in the assay on TK-10 renal, 102%; with ACHN renal, 98.4%; with CAKI-1 renal, 76.4%; in the assay on A498 renal it was 121%; in the assay on MOLT-4 leukemia, 99.8%.
With `COC(=O)[C@H](Cc1cn(C)cn1)NC(=O)[C@H](CC(=O)OCc1ccccc1)NC(=O)Nc1cc(C(F)(F)F)cc(C(F)(F)F)c1`, the growth with HCT-15 colon is -82.2% [100 µM] (active); in the assay with HT29 colon it was -85.2% [100 µM] (active); in the assay on SNB-75 CNS, -98.6% [100 µM] (active); with SNB-19 CNS, -93% [100 µM] (active); in the assay on U251 CNS it was -96.5% [100 µM] (active); in the assay on PC-3 prostate it was -94.1% [100 µM] (active). In addition, the growth with SK-MEL-5 melanoma was -97.3% [100 µM] (active); in the assay on UACC-62 melanoma it was -98.3% [100 µM] (active); in the assay on LOX IMVI melanoma it was -85.3% [100 µM] (active); in the assay on SK-MEL-28 melanoma, -95.6% [100 µM] (active); in the assay on SK-MEL-2 melanoma it was -92.6% [100 µM] (active); in the assay on SN12C renal, -91.1% [100 µM] (active). The growth in the assay on UO-31 renal was -96.3% [100 µM] (active); in the assay with TK-10 renal it was -97.5% [100 µM] (active); in the assay on ACHN renal, -98.6% [100 µM] (active); in the assay with CAKI-1 renal, -91.9% [100 µM] (active); in the assay on A498 renal, -92.3% [100 µM] (active); with MOLT-4 leukemia, -62.8% [100 µM] (active).
Regarding `CC(=O)CC(=O)OC/C=C(/C)CCC=C(C)C`, the growth was 102% in the assay on HCT-15 colon; 108% in the assay on HT29 colon; 105% in the assay with SNB-75 CNS; 107% with SNB-19 CNS; 104% in the assay on U251 CNS; 111% in the assay on PC-3 prostate. The growth in the assay with SK-MEL-5 melanoma is 99.6%; in the assay on UACC-62 melanoma, 97.9%; in the assay on LOX IMVI melanoma, 97.7%; in the assay on SK-MEL-28 melanoma, 113%; in the assay on SK-MEL-2 melanoma it was 126%; with SN12C renal it was 94.5%. The growth in the assay with UO-31 renal was 102%; with TK-10 renal it was 108%; in the assay with ACHN renal, 102%; with A498 renal, 117%; with CCRF-CEM leukemia, 116%; in the assay with MOLT-4 leukemia it was 94.7%.
For `O=Nc1ccc(O)c2ccccc12`, the growth in the assay with HCT-15 colon is 23.6%; in the assay with HT29 colon it was 1.37% (active); in the assay on SNB-75 CNS, -64.5% (active); in the assay with SNB-19 CNS, 57.8%; in the assay on U251 CNS, -14% (active); in the assay on PC-3 prostate it was -10.5% (active). For the same compound, the growth is -97.4% (active) with SK-MEL-5 melanoma; 15.8% in the assay on UACC-62 melanoma; -1.33% (active) with LOX IMVI melanoma; 13.3% in the assay on SK-MEL-28 melanoma; 32.7% in the assay with EKVX NSCLC; -50.1% (active) with SN12C renal. In addition, the growth in the assay on UO-31 renal was 38%; in the assay with TK-10 renal, 5.45% (active); in the assay on ACHN renal, 19.9%; in the assay on CAKI-1 renal, 14.1%; in the assay on A498 renal, 118%; in the assay with CCRF-CEM leukemia it was 5.22% (active). Further, the growth in the assay with MOLT-4 leukemia was 59.3%.
